# Screening data as filed in PubChem BioAssay.
# MCF10A rerep: induces DNA re-replication in MCF 10a normal breast cells; MCF 10A DNA re-replication, Hoechst nuclear intensity, 48 h; Potency, µM (doses to about 46.1 µM), most hits filed as activators; 350,000 compounds, 2.9% hits; AID 624296; note: nearly all actives have a fitted effect of over 50% in size
# PINK1 expr mod: PINK1 expression modulation. PINK1 immunofluorescence, high-content cytometry, 24 h. Potency, µM (doses to about 76.6 µM), usual class: activators. 410,000 compounds, 0.2% hits. AID 624263; active = well fitted activation curve with a large enough effect; inconclusive = small, poorly fitted or top-dose-only effect; cell line not stated here; note: nearly all actives have a fitted effect of over 65% in size
#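 PINK1 protein, normally rapidly degraded, was detected by immunofluorescence after 24 hour compound treatment of a stable cell line. Titration data (5 concentrations) came from laser-scanning cytometry, with CCCP-treated wells as controls.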
# SW480 rerep: inducers of DNA re-replication in SW480 colon cancer cells. SW480 DNA re-replication, Hoechst DNA content imaging, 48 h. Potency, µM (doses to about 46.1 µM), hits mostly activators. 340,000 compounds, 1.8% hits; note: nearly all actives have a fitted effect of over 55% in size
#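 SW480 cells exposed to compounds for 48 hr at 37 C, 5% CO2, then Hoechst-stained 40 min. Nuclear DNA content imaged by fluorescence scanning (405 nm excitation, 500-530 nm emission); re-replication scored as increased high-intensity nuclei.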
# KB-3-1 cytotox: KB-3-1 parental cell cytotoxicity. 400,000 compounds, 1.4% hits. KB-3-1 viability, CellTiter-Glo ATP luminescence, 72 h. Potency, µM (titrated, usually from 46.1 µM), usual class: cytotoxic. AID 1347075; note: nearly all actives have a fitted effect of over 60% in size
#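 Viability of parental KB-3-1 cells, measured by CellTiter-Glo luminescence, followed a 72 h incubation at 37 °C with pinned compounds in phenol-red-free DMEM containing 10% FBS.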
# 12-LOX inh: blocks human arachidonate 12S-lipoxygenase; P18054; purified 12hLO, xylenol orange hydroperoxide absorbance; Potency, µM (series often up to 108 µM), actives largely listed as inhibitors; 580,000 compounds, 1.1% hits; AID 1671190
# Target sequence (P18054 whole entry, looked up): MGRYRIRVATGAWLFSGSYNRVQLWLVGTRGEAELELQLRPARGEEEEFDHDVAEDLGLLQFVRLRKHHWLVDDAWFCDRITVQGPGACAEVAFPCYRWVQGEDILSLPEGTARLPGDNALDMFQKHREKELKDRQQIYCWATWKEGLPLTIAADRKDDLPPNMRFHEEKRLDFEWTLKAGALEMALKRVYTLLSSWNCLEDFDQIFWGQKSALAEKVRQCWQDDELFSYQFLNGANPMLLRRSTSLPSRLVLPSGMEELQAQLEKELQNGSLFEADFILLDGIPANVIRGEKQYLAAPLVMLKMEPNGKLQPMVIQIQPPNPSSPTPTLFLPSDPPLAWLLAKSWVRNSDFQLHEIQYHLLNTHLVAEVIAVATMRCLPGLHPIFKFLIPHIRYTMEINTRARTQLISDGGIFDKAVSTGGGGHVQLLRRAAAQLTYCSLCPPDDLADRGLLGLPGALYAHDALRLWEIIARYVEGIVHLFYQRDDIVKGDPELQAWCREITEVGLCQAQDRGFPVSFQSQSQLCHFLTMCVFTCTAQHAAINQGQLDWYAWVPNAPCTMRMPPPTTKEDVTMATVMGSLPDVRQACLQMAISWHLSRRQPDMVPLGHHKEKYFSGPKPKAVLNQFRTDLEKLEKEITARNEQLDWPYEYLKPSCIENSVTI
#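 Hydroperoxide product was detected by ferrous iron/xylenol orange as the 573 to 405 nm absorbance ratio. Arachidonic acid at 40 uM (final) was turned over for 30 min at room temperature by 150 nM human 12hLO, pH 7.0 Hepes buffer, after 15 min compound preincubation.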
# KB-V1 cytotox: KB-V1 MDR subline cytotoxicity; KB-V1 MDR cells viability, CellTiter-Glo, 72 h; Potency, µM (series often up to 46.1 µM), actives largely listed as cytotoxic; 400,000 compounds, 3.4% hits; AID 1347076; note: nearly all actives have a fitted effect of over 60% in size
#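 Luminescent ATP read-out (CellTiter-Glo, 10 min) measures survival of drug-selected KB-V1 MDR cells after 72 h, 37 degrees C compound exposure. Medium: phenol-red-free DMEM, 10% FBS. Values from fitted concentration-response curves.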
# Hits are given with their value; - = inactive; ? = inconclusive; . = no result given; ! = not confirmed by another sample; [ ] = dose if it differs, or a comment. This is a sample that favours compounds with a hit; in the whole collection about 5.8% have one here. Unless noted, calls come from the whole dose curve; as a rule, active = well fitted curve in the direction sought with a large enough effect; inconclusive = small, poorly fitted or top-dose-only effect, or another doubt; inactive = no such curve, though single readings can be large; an effect the other way counts as inactive or inconclusive.
SMILES,MCF10A rerep,PINK1 expr mod,SW480 rerep,KB-3-1 cytotox,12-LOX inh,KB-V1 cytotox
O=[N+]([O-])c1cccc(OCCN2CCC(Cc3ccccc3)CC2)c1,?,-,-,-,0.63µM,-
O=C(Cn1nc(-c2nn(CC(=O)c3ccccc3)c3[n+]2CCCCC3)[n+]2c1CCCCC2)c1ccccc1,-,-,-,-,-,?
Cc1ccc(/C=C2\SC(=S)N(CC(=O)Nc3cccnc3)C2=O)cc1,?,-,-,-,-,-
COc1ccc(/C=C2\CCCc3c2nc2ccccc2c3C(=O)OCC(=O)c2c(N)n(C)c(=O)n(C)c2=O)cc1,4.6µM,.,?,.,.,.
Cc1nc(-c2cccnc2)[nH]c(=O)c1CC(=O)N(C)C(C)C(C)(C)C (stereo unspecified),.,.,.,.,-,.
COc1ccc(-c2cnc3c(NC(C)=O)cc(-c4ccccc4OC)cn23)cc1OC,.,-,.,?,?,?
Cc1ccc(NC(=O)CN2C(=O)S/C(=C/c3ccc(-c4cc(C(=O)O)ccc4C)o3)C2=O)cc1C,5.8µM,-,?,-,?,-
CCC[C@H]1NC(=O)[C@H](C)N(C)C(=O)C(C)(C)C(=O)C(C)NC(=O)[C@H](Cc2ccc(OC)cc2)N(C)C(=O)[C@H](C(C)C)N(C)C(=O)CNC(=O)[C@H](CC(C)C)N(C)C(=O)CNC(=O)[C@H]([C@@H](C)CC)OC(=O)[C@H]1C (stereo partly specified),1.5µM,-,?,-,?,-
CC(C)CCSc1nc2c(c(=O)[nH]c(=O)n2C)n1C(C)C,.,.,.,.,-,.
Cc1ccc(CN2CCC(CNC(=O)Nc3cn(CC(C)C)c(=O)c4ccccc34)C2)cc1 (stereo unspecified),.,.,.,.,44.7µM,.
Cc1ccc2nc(/C(C#N)=C\c3ccc(N4CCOCC4)o3)[nH]c2c1,-,11µM,-,-,?,?
CCCN1CCN(c2nnc(-n3cccc3CNCc3ccc(OC)cc3OC)s2)CC1,.,.,.,.,-,.
CC(C)C[C@@H](CO)N(Cc1ccccc1)S(=O)(=O)N(Cc1ccccc1)[C@@H](CO)CC(C)C,?,-,-,23.1µM!,.,?
Cc1ccc(NC(=O)N2CCCC(c3noc(COc4ccccc4)n3)C2)cc1C (stereo unspecified),.,.,.,.,-,.
CN(C)C1(c2nnnn2-c2ccc3c(c2)OCCO3)C2CC3CC(C2)CC1C3 (stereo unspecified),.,.,.,.,-,.
CN(C)c1ccc(NCc2cccc(Br)c2)cc1,.,.,.,.,7.9µM,.
COc1cc2c(cc1OC)CN(C(=O)c1ccc(Cl)c(S(=O)(=O)N3CCCC3)c1)CC2,?,-,-,-,-,21µM
COCCOc1cccc(N)c1,.,.,.,.,-,.
Cc1cccc(C)c1NC(=S)NCCc1ccc(O)c(O)c1,?,-,-,-,35.5µM,-
CCN(Cc1ccc2c(c1)OCCO2)C(=O)CN1C(=O)NC2(CCCCC2)C1=O,-,-,-,-,-,18µM
CC(=O)c1cccc(NC(=O)C(C)Oc2ccc3c(C)cc(=O)oc3c2)c1 (stereo unspecified),.,.,.,.,-,.
O=C(NN=C1CCCCCC1)c1cc(-c2ccccc2)nc2ccccc12,16.4µM,-,-,?,-,-
O=C(Nc1ccccc1N1CCCCC1)c1cccc(Cl)c1,21µM,-,-,-,-,-
CCCCc1cc(=O)oc2cc(OC(C)C(=O)NCc3cccnc3)c(Cl)cc12 (stereo unspecified),.,.,.,.,-,.
O=C(CC1SC(=Nc2ccc(OC(F)F)cc2)N(CCN2CCOCC2)C1=O)Nc1ccc(F)cc1F (stereo unspecified),-,-,-,-,-,-
SMILES,MCF10A rerep,PINK1 expr mod,SW480 rerep,KB-3-1 cytotox,12-LOX inh,KB-V1 cytotox
O=C(CCSc1ccccc1)Nc1nc2c(s1)CCCC2,?,-,-,-,-,25.9µM
COc1ccc2c(c1)c(/C=C/c1cc[n+](C)cc1)cn2C,-,-,-,16µM,50µM,?
CCOC(=O)N1CCN(Cc2nc(-c3ccc(OC)cc3)no2)CC1,-,-,-,-,-,8.2µM
Cc1ccc(C)c(-n2c(-c3csc(C)c3)n[nH]c2=S)c1,-,-,?,-,?,18.4µM
Cc1ccccc1NC(=O)COC(=O)c1ccc(S(C)(=O)=O)c([N+](=O)[O-])c1,?,-,7.3µM,21µM!,-,-
Cc1ccc(NCc2nnc(SCC(=O)N3c4ccccc4Sc4ccccc43)o2)c(C)c1,-,-,-,-,?,6.5µM
CCN(CC(=O)N(C)C)C(=O)CCc1ncc(-c2ccccc2Cl)o1,.,.,.,.,-,.
CCNC(=O)NC(=O)CN(Cc1ccccc1)CC(C)C(=O)OC (stereo unspecified),.,.,.,.,-,.
CCOc1ccc(/C=C/c2[nH]c(=O)[nH]c(=O)c2[N+](=O)[O-])cc1,?,-,-,-,-,-
c1ccc(N2CCCCC2)c(Nc2nc3ccccc3n3cnnc23)c1,12µM,-,-,?,-,-
O=C1c2ccccc2C(=O)N1c1nccs1,-,-,-,-,-,-
c1ccc(-n2nnnc2NC2CCCCC2)cc1,-,2.8µM,-,-,-,-
COc1ccccc1/C=C1/SC(=S)N(CCC(=O)Nc2cccnc2)C1=O,-,-,-,-,-,-
C=CCNC(=O)c1cc(-c2ccc(OCC)cc2)nc2ccccc12,.,.,.,.,-,.
O=[S+]([O-])(c1cccnc1)c1nnn2c1nc(NCc1ccc(F)cc1)c1ccccc12,.,.,.,.,-[6.33 µM],.
CN(C)S(=O)(=O)N1CCC(Oc2ccc(C(=O)N3C[C@@H]4CCC[C@H]3C4)cc2)CC1,-,-,-,-,-,9.2µM
O=C(CCCn1c(=S)[nH]c2ccc(Br)cc2c1=O)N1CCN(c2ccccn2)CC1,?,-,?,-,-,2.91µM
COc1cc(OC)c(C2=Nc3ccc(Br)cc3C(c3ccccc3)N2CC(=O)NN)cc1OC (stereo unspecified),2.9µM,-,-,-,-,-
O=C(Nc1ccc2c(c1)OCCO2)c1cccc2nc3ccccc3nc12,?,-,-,?,-,6.51µM
Cn1ccnc1C(NCC(O)COCc1cccs1)c1ccccc1 (stereo unspecified),.,.,.,.,-,.
N#Cc1ccc(N2CCC(C(=O)NC(c3ccc(F)cc3)C3CCCC3)CC2)nc1 (stereo unspecified),.,.,.,.,-,.
COc1cc(NC(=O)Cc2sc(C)nc2-c2cccs2)cc(OC)c1OC,.,.,.,.,-,.
CN(C(=O)c1cccc(NC(=O)Cc2cccc(NC(=O)C3CCN(C(=O)C4CCCCC4)CC3)c2)c1)C1CCC1,1.16µM,-,-,-,?,-
CCCCNCc1ccc(-c2ccccc2F)o1,.,.,.,.,-,.
CC(C)c1cc(=O)n2c(nc3ccccc32)[nH]1,-,-,-,-,-,-
O=S(=O)(N(Cc1ccccc1)[C@H](CO)Cc1ccccc1)N(Cc1ccccc1)[C@H](CO)Cc1ccccc1,23.1µM,-,-,-,-,-
COc1ccc(C(=O)NC2CC2)cc1S(=O)(=O)N(C)C,.,.,.,.,-,.
CC(=O)Oc1ccc2c(c1)CCC1C2CC[C@@]2(C)C1CC(OC(C)=O)C2OC(C)=O (stereo partly specified),.,-,.,.,.,.
CCOc1ccc2ncc(S(=O)(=O)c3ccccc3)c(N3CCCCC3)c2c1,.,.,.,.,-,.
COc1ccccc1N1CCN(C(=O)CN(Cc2ccccc2)S(C)(=O)=O)CC1,-,-,-,-,-,10µM
